Assay results: ChEMBL document CHEMBL3988442, “University of Dundee, Small-Polar-MMV Screening Library” (2021)
In all, about 67,000 compounds went through this assay and about 300 (0.45%) showed an effect of 50% or more. This is one part of a sample in which strong results are shown more often than they occur.

Target: Polyketide synthase Pks13 (Mycobacterium tuberculosis (strain ATCC 25618 / H37Rv)) (UniProt I6X8D2)
Assay: Mycobacterium tuberculosis Polyketide synthase 13 Thioesterase (PKS13)
Type: functional
Set-up: scale not given: in the data most compounds retested in dose-response had high values
Settings: 30 µM

Chain of Polyketide synthase Pks13 (Mycobacterium tuberculosis (strain ATCC 25618 / H37Rv)) (I6X8D2 whole entry): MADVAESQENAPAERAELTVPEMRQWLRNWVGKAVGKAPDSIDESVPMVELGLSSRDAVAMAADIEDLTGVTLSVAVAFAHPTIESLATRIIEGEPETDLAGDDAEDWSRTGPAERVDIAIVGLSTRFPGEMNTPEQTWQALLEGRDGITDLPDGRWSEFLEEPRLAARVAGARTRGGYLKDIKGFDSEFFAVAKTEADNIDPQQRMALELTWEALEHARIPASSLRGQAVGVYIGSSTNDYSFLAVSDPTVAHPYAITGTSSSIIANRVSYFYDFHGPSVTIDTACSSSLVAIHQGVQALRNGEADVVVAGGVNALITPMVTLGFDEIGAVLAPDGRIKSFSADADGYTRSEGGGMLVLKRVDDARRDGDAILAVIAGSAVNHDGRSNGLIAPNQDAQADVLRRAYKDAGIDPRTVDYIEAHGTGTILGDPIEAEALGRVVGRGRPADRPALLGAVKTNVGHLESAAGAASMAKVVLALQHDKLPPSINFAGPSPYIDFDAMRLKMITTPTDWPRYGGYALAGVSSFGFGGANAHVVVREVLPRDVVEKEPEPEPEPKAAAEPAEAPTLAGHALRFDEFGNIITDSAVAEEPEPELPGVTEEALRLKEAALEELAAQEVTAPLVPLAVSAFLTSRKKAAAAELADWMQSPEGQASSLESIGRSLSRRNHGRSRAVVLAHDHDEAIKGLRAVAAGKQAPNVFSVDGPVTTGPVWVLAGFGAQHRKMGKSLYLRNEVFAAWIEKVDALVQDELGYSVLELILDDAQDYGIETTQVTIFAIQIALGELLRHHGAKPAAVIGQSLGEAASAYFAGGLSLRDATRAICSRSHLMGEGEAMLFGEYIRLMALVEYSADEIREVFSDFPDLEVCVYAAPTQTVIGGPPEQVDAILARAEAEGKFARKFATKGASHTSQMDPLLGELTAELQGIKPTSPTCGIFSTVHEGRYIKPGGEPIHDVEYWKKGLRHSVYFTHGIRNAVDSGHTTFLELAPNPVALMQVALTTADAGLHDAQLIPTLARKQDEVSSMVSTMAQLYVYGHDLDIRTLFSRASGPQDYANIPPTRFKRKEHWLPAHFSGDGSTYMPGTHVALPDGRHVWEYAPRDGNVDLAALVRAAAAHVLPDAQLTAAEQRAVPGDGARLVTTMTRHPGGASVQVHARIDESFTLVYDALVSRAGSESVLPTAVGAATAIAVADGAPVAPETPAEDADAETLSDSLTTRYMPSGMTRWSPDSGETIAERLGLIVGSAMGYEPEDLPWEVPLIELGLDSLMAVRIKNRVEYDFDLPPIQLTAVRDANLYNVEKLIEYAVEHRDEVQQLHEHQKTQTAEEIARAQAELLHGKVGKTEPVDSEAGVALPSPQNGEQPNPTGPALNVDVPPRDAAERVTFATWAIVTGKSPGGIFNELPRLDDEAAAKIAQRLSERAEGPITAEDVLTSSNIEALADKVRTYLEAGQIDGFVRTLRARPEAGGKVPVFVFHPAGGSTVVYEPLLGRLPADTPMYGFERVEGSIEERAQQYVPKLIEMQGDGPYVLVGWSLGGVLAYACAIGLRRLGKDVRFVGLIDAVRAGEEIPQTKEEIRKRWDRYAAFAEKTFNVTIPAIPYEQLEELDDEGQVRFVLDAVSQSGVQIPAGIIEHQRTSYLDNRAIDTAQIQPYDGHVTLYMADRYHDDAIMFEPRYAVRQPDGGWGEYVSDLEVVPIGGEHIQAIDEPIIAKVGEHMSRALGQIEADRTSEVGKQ

SMILES	Percent Effect
CCn1ncc2c1C(COCC1CC1)CN(C(=O)c1cccs1)C2 (stereo not drawn)	-31.9%
CC(C)OCc1ncn2c1CN(Cc1cccs1)CCC2	-19.5%
CN(C)S(=O)(=O)c1ccc(-c2nc(C#N)c(NC3CC3)o2)o1	73.3%
CC(=O)NCC(=O)N1C[C@H](OCc2cccnc2)[C@H]2COC[C@H]21	-10.5%
Cn1nccc1CCC(=O)N1CCCC(c2cnccn2)C1 (stereo not drawn)	54.2%
CCc1n[nH]c(SCC(=O)N2C[C@@H]3CC[C@H](C2)N(CC=C(C)C)C3)n1	4.76%
COCCN1CCCC2(CCN(c3nccc4ccccc34)C2)C1=O (stereo not drawn)	10.3%
O=C(NC1CCCC1)[C@@H]1CN(Cc2nccs2)C[C@H]2OCC[C@H]21	-23.6%
COCCNC(=O)[C@@]12CCO[C@@H]1CCN(Cc1cc(C)on1)C2	-12.3%
CO[C@H]1CCN(Cc2c(C)noc2C)[C@@H]2CN(Cc3ccncc3)C[C@H]12	13.1%
Cc1occc1C(=O)N1C[C@@H]2CCCO[C@@H]2[C@H](NC(=O)CC2CC2)C1	-0.923%
O=C(NCc1ccccc1)c1nnc2ccc(N3CCOCC3)cc2n1	50.8%
CNCc1nc(-c2ccc3c(c2)OCO3)c[nH]1	0.694%
Cc1cc(NCc2cccc(C#N)c2)ccc1Br	58.5%
Cc1ccc(S(=O)(=O)n2ccn(C(=O)COc3ccccc3)c2=O)cc1	-1%
Cn1nccc1CCC(=O)N1CCC(c2cnccn2)CC1	-6.75%
CS(=O)(=O)N1CC[C@H]2OCC[C@@]2(C(=O)NCc2ccccn2)C1	-5.05%
CC(C)N1CCO[C@H]2CN(C(=O)c3ccncc3F)C[C@H]21	-27%
O=C(c1ccnnc1)N1C[C@H]2CCC[C@@H](OCc3cccnc3)[C@@H]2C1	8.09%
Cc1cnn(CC2CN(Cc3nnc(C(C)C)o3)CCO2)c1 (stereo not drawn)	-12.6%
O=C(c1ccco1)N1CCO[C@@H]2CN(c3ccccc3)CC[C@@H]2C1	-28.4%
CC(O)CN1CCC(CNCc2c[nH]nc2C(C)(C)C)CC1 (stereo not drawn)	110%

SMILES	Percent Effect
CCOC(=O)CNC(=O)NCc1cc(C)n(-c2ccccc2OC)c1C	50%
Cn1nc(-c2ccccc2)cc1[C@H]1CN2CC[C@H]1C[C@@H]2CNS(C)(=O)=O	-32.5%
Cc1ccc(-c2cc(C(=O)NCCCc3csc(N)n3)[nH]n2)o1	-10.8%
Cc1ccc(C(=O)N2C[C@@H](OCC3CCOCC3)[C@H]3OCCC[C@H]32)o1	-4.11%
CO[C@@H]1CCC[C@@H](N(C)C(=O)c2cn3cc(C)ccc3n2)[C@H]1O	-3.51%
OCC1(Cc2cccc(Cl)c2)CCCN(c2ncccn2)C1 (stereo not drawn)	20.3%
CC(C)c1cc(CN2CCC(CC(=O)O)CC2)no1	60.1%
CS(=O)(=O)NC[C@]12COC[C@H]1CN(C(=O)c1ccncn1)C2	-5.6%
O=C(c1ccc(COc2ccccc2Cl)o1)N1N=CCC1(O)C(F)(F)F (stereo not drawn)	37.5%
O=C(C1CCCO1)N1C[C@@H]2CCN(c3cnccn3)C[C@@H]2C1 (stereo partly drawn)	-10.1%
CCc1cc(C(=O)N2CCC(c3cc4ncccc4cn3)CC2)no1	-21.6%
CC(C)Cc1nc(CN2CCc3onc(-c4cccc(F)c4)c3C2)no1	3.75%
COCCNc1nc2c(c(NCC3CCOC3)n1)CCNCC2 (stereo not drawn)	89.6%
COc1cccc(C(=O)N2CCc3c(nc(N)[nH]c3=O)C2)c1OC	-13.9%
Cn1c(NCC(=O)N2CCCC2)c(C#N)c(=O)n(C)c1=O	51.5%
CNC(=O)[C@H]1C[C@H]2OCC[C@H]2N(Cc2cccc3ccccc23)C1	-14%
CNc1cncc(C2CCCN2c2cc(C)ncn2)n1 (stereo not drawn)	55%
CNC[C@H]1CC[C@H](c2cc(CN(C)C(=O)c3cnccn3)n(C)n2)CC1	-6.04%
COc1ccc(-c2cc(C3CC3)c(C#N)c(N)n2)cc1F	-126%
Nc1nccc(N2CCCC(CO)(CCOc3ccccc3)C2)n1 (stereo not drawn)	-23.1%
Cc1ccc(C(=O)N2CCN(c3ncnc4nc(N)ccc34)CC2)o1	65.6%
Cc1cc2c(N)nc(=O)n(CC(=O)Nc3cccc(Cl)c3)c2s1	11.9%

SMILES	Percent Effect
CC(=O)N1CCCN(C(=O)NCc2ccc(-c3ccn[nH]3)cc2)CC1	-4.03%
CCc1ccc(NC(=O)N2C[C@H]3C[C@H](C(=O)N4CCCC4)[C@@H](C2)O3)cc1	-33.7%
CNc1cc(C)nc(NCc2cc(C)cc3c(C)c(C)[nH]c23)n1	13%
CN(C)c1ccc(CNc2cncc(-n3cccn3)n2)cc1	27.6%
CN(C)C(=O)N1CC[C@]2(O)CCN(C(=O)c3ccc(C#N)nc3)C[C@@H]2C1	-13.4%
CCCN1CCN(Cc2cccc(OC(C)C)c2)[C@H]2CS(=O)(=O)C[C@H]21	-8.54%
c1ccc2c(c1)C(NC1CCCC1)CC21CCNCC1 (stereo not drawn)	-6.43%
CN1CCO[C@H]2CN(S(=O)(=O)c3ccc(C#N)cc3)C[C@H]21	-7.61%
CCN1C[C@H]2CCN(C(=O)C3CCCO3)CC[C@H]2S1(=O)=O (stereo partly drawn)	-20.2%
Cc1cnn(CC2CN(Cc3nnc(C4CC4)o3)CCO2)c1 (stereo not drawn)	-7.17%
Cc1ccc(N2CCC(C(O)Cc3ccccc3)CC2)nn1 (stereo not drawn)	-23.2%
Cc1csc([C@H]2C[C@@H]3CCN(Cc4cc(C)on4)C[C@H]3O2)n1	-10.9%
CC(=O)N1CCCC1c1cccc(Cc2ccccc2F)n1 (stereo not drawn)	-41.9%
C=Cn1ncc(CN2C[C@@H]3CCCN3C[C@@H]2CCSC)c1C	-1.08%
Cc1nccc(N2CC[C@@H]3[C@@H](CCC(=O)N3CCc3ccccc3)C2)n1	-11%
CNc1cncc(C2CCCN2C(=O)c2ccc3oc(=O)n(C)c3c2)n1 (stereo not drawn)	-18.4%
CN(C)c1ccc(C(=O)NCc2ccc(N3CCOCC3)cc2)cn1	-1.83%
COCCN1C[C@H]2CC[C@@H]1CN(Cc1nc3ccccc3n1C)C2	-34.6%
Cc1cnn(CC2CCCN2Cc2cc(=O)n3ccccc3n2)c1 (stereo not drawn)	2.94%
Cn1c(NCC(=O)N2CCCCC2)c(C#N)c(=O)n(C)c1=O	-9.87%
Cc1cc(CNC(=O)c2cnoc2C)c(C)o1	10.7%
Cc1noc([C@H]2C[C@H]3CN(C(=O)Cc4ccsc4)CC[C@H]3O2)n1	-10.9%

SMILES	Percent Effect
Cn1cc(CN2C[C@H](Oc3ncccc3F)[C@H]3OCCC[C@H]32)cn1	4.64%
CCc1cccc2cc(CNCCCN3CCOCC3)c(=O)[nH]c12	16.5%
Cc1noc(C)c1C(=O)N1CCCCC1c1cc(C)n2ccnc2n1 (stereo not drawn)	-1.89%
N#Cc1ccc(C(=O)O)nc1/C=C/c1cccc(Br)c1	-10.3%
COCCOCC(=O)N1C[C@H]2CC[C@@H]1CN(C1Cc3ccccc3C1)C2	-22.6%
O=C(CC(F)(F)F)N1C[C@H]2CN(CC3CC3)C(=O)[C@H]2C1	-30.7%
CNC(=O)N1C[C@H]2CC[C@@]3(N=C(c4ccccc4)NC3=O)[C@H]2C1	-17.2%
COc1ccsc1C(=O)Nc1cc(Cl)c(=O)n(C)c1	-16.3%
Cc1ccc2[nH]c(CO[C@H]3CN(c4ccc(C#N)cn4)C[C@H]3F)nc2c1	53.9%
CCC(=O)N1CCN(C(=O)c2cn3ccsc3n2)[C@H]2CS(=O)(=O)C[C@H]21	-15.8%
COCc1nc(C(=O)OCC2CCN(c3ccccc3)C2)cs1 (stereo not drawn)	58.1%
CS(=O)(=O)N[C@@H]1CN(Cc2ccoc2)C[C@@H]2CCCO[C@@H]21	-30.2%
Cc1nc(-c2ccc(Cl)s2)sc1C(=O)O	11.9%
O=C1O[C@@H]2CN(c3ccncc3)C[C@@H]2N1CCCc1ccc(F)cc1	-35.8%
CN(C)C(=O)CN1C[C@@H]2CC[C@H](C1)N(Cc1ccccc1OCCO)C2	-4.8%
CNC(=O)[C@@]12CCCN(c3ncccn3)[C@@H]1CN(c1ncc(C)cn1)C2	-27.3%
CC(C)(CO)CNC(=O)c1cc(-c2cc[nH]n2)n2ccccc12	67.2%
NS(=O)(=O)Cc1ccc(CNc2cncc(-n3cccn3)n2)cc1	133%
Cc1ncc(CNCCO)c2cc(C(=O)c3ccc(Br)cc3)oc12	-1.68%
COc1ccc(OC)c(C(=O)N2C[C@H]3CC[C@@H]2CN(C)C3)c1	2.2%
O=C(N[C@@H]1CN(Cc2ccccc2)C[C@@H]2CCCO[C@@H]21)C1CC1	-12.9%
Cc1cnc(N2CCC3(CCN(CC4CCCC4)C3=O)CC2)nc1	-3.7%

SMILES	Percent Effect
CNC(=O)[C@@]12CCO[C@@H]1CCN(S(=O)(=O)c1ccccc1F)C2	16.9%
CCS(=O)(=O)N1C[C@H]2CC[C@](O)(c3ccc(C)cc3)[C@H]2C1	8.05%
CCn1c(SCC(=O)N2CCCC2)nc2cc(C)[nH]c2c1=O	54.6%
COCCN1CCc2cc(C(=O)NC(C)C)c(NCC3CC3)nc2CC1	45.7%
Cc1noc([C@@H]2C[C@H]3OCC[C@H]3N(S(=O)(=O)c3ccccc3)C2)n1	-2.66%
O=C(C[C@@H]1COC[C@H]2CN(C3CCC3)C[C@@H]12)NCc1cccnc1	0.641%
CO[C@@H]1CCN(S(=O)(=O)N(C)C)[C@@H]2CN(Cc3ccncc3)C[C@@H]21	-11%
Cc1cc(C(=O)N2C[C@@H]3COC[C@]3(c3nnc(C4CC4)o3)C2)on1	-7.03%
Cc1ccc2cc(CNCCCN3CCOCC3)c(=O)[nH]c2c1C	62.3%
O=C(c1ccc(F)cc1)N1C[C@@H]2CN(c3ncccn3)C[C@@H]2C1	-16.8%
COC(=O)NCC(=O)NCC(C)(C)c1cccc(C(F)(F)F)c1	-4.12%
COCCCN1CCN([C@@H]2c3ccccc3C3(CCNCC3)[C@H]2O)CC1	-9.22%
Cc1cc(S(=O)(=O)Nc2cccc(OC(F)F)c2)sc1C(=O)O	72.8%
CC(C)c1cc(NC(=O)CN2CCC(N3CCNC3=O)CC2)on1	0.26%
CC(C)c1n[nH]c(C(=O)Nc2cc[nH]n2)c1Br	-20%
CC(=O)N1C[C@H](NC(=O)c2cscn2)[C@@H]2OCCC[C@@H]21	-14.1%
CC(C)c1nc(CN2CCc3onc(-c4cccc(F)c4)c3C2)no1	91.2%
O=C(C1CC1)N1CCc2ccccc2C12CCNCC2	61.6%
O=C1CC(c2ccc(F)cc2)c2snc(C(=O)O)c2N1 (stereo not drawn)	-1.41%
CN1CCS(=O)(=O)[C@@H]2CCN(C(=O)CC(C)(C)C)CC[C@@H]21	-26%
